Compound activity from PubChem.
HT1080NT lethal = kills 2HG-producing HT-1080-NT fibrosarcoma cells. Potency, µM (doses to about 46.1 µM), most hits filed as cytotoxic. HT-1080-NT fibrosarcoma viability, CellTiter-Glo ATP luminescence, 48 h. 360,000 tested, 1.6% active. AID 686970;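 note: NT is the 2HG producing partner of a matched IDH1 knockdown line; nearly all actives have a fitted effect of over 55% in size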
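Compounds were tested in concentration-response format on HT-1080-NT cells for 48 hours at 37 degrees C. Cell viability came from CellTiter-Glo luminescence; curves were classified by r2, response magnitude and activity.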
DT40 TDP1 CPT = DT40-hTDP1 cell growth loss with CPT. 420,000 tested, 12% active. AID 686979. Potency, µM (top dose mostly 46.2 µM), most hits filed as inhibitors. chicken DT40 Tdp1-/-;hTDP1 cells + 20 nM CPT, ATP luminescence, 48 h; note: nearly all actives have a fitted effect of over 55% in size
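Cell growth measured by CellTiter-Glo luminescence after a minimum 48 h, 37 C compound exposure with 20 nM CPT in Tdp1-knockout DT40 cells stably expressing hTDP1, seeded 400/well; qHTS titration format.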
IL1B secr inh = blocks inflammasome-driven IL-1 beta release | THP-1 LPS/ATP IL-1B secretion, AlphaLISA, 16 h; hits give low values | activity change, % at 57.5 µM | 360,000 tested, 4.7% active; in the data active = activity change below about -50%; inconclusive = mostly about -30% to -49%
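Secreted IL-1B measured by AlphaLISA bead assay after 16 h compound exposure of THP-1 cells; compounds (final up to 57.5 uM) added 1 h before LPS (250 ng/mL) and ATP (1.25 mM) stimulation; lower signal means less secretion.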
TDP1 cell noCPT = qHTS for Inhibitors of human tyrosyl-DNA phosphodiesterase 1 (TDP1): qHTS in cells in absence of CPT. DT40 Tdp1-/- hTDP1 cells, no CPT, ATP luminescence, 48 h. Potency, µM (top dose mostly 46.2 µM), hits mostly inhibitors. 420,000 tested, 15% active. AID 686978, 2013; note: nearly all actives have a fitted effect of over 55% in size
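Chicken DT40 Tdp1-/- cells complemented with human TDP1, screened without camptothecin (DMSO vehicle only), 400 cells/well. Compounds pin-transferred, cells incubated at 37 °C for at least 48 hr. Growth read as ATP-dependent luminescence (CellTiter-Glo, 30 min at RT).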
HT1080 IDH1KD tx = HT-1080 IDH1 knockdown cell toxicity (counter line); HT-1080 IDH1 knockdown viability, ATP luminescence, 48 h; Potency, µM (series often up to 46.1 µM), most hits filed as cytotoxic; 360,000 tested, 2% active
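In this qHTS, HT-1080 cells depleted of IDH1 are exposed for 48 h at 37 °C to compound titrations. Toxicity is scored from CellTiter-Glo luminescence, with DMSO as full viability and medium alone as none.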
Large screens that a line does not name were inactive; ! = a repeat was not active. An excerpt weighted towards active compounds, which were near 19% of everything screened. Unless noted, calls come from the whole dose curve; as a rule, active = well fitted curve in the direction sought with a large enough effect; inconclusive = small, poorly fitted or top-dose-only effect, or another doubt; inactive = no such curve, though single readings can be large; an effect the other way counts as inactive or inconclusive.

COc1cc2c(cc1O)[C@@H]1Cc3ccc(OC)c(O)c3CN1CC2	HT1080NT lethal 2.6µM, DT40 TDP1 CPT 4.6µM, TDP1 cell noCPT 4.1µM, HT1080 IDH1KD tx 2.6µM
O=c1cccc2n1CC1CC2CN(c2ncnc3c2cnn3-c2ccccc2)C1 (configuration not stated)	none
COc1ccc(NC(C)=O)cc1NC(=O)c1cccn(Cc2ccccc2)c1=O	none (no result: HT1080NT lethal, IL1B secr inh, HT1080 IDH1KD tx)
COc1ccc2c(C)c(CCC(=O)N3C[C@H]4C[C@@H](C3)c3cccc(=O)n3C4)c(=O)oc2c1	none
Cn1c(CN2CCCCC2)nc2cc(NC(=O)c3cccc(Br)c3)ccc21	HT1080NT lethal inconclusive, DT40 TDP1 CPT inconclusive, IL1B secr inh -78, TDP1 cell noCPT inconclusive, HT1080 IDH1KD tx inconclusive
CN(C)c1ccc(CN2CCc3nc(N4CCN(c5ccccn5)CC4)ncc3C2)cc1	DT40 TDP1 CPT 21µM, TDP1 cell noCPT 21µM (no result: HT1080NT lethal, IL1B secr inh, HT1080 IDH1KD tx)
O=C(CN1CC=C(c2ccccc2)CC1)NC(=O)NC1CCCCC1	TDP1 cell noCPT inconclusive
C=C(C)C1Cc2c(ccc3c(=O)c4c(oc23)COc2cc(OC)c(OC)cc2-4)O1 (configuration not stated)	none (no result: HT1080NT lethal, IL1B secr inh, HT1080 IDH1KD tx)
Cc1ccccc1N1C(=O)NC(=O)/C(=C\c2cc(Br)c(N3CCOCC3)o2)C1=O	DT40 TDP1 CPT 4.11µM, IL1B secr inh -103.1, TDP1 cell noCPT 7.31µM
COc1ccc2ccc(O)c(CN3CC=C(c4ccccc4)CC3)c2c1	DT40 TDP1 CPT inconclusive, TDP1 cell noCPT 18.4µM
COc1cc(C)cc(CN2CC=C(c3ccccc3)CC2)c1O	DT40 TDP1 CPT 16.4µM, TDP1 cell noCPT inconclusive
COc1cccc2c1cc([N+](=O)[O-])c1c(C(=O)O)cc3c(c12)OCO3	DT40 TDP1 CPT 18.4µM!, IL1B secr inh -58.2, TDP1 cell noCPT 11.6µM!
CN1CC(C(=O)c2ccccc2)C(C(=O)c2ccccc2)C1 (configuration not stated)	TDP1 cell noCPT inconclusive
CCOC(=O)C1(CCc2ccccc2)CCN(C2CCSCC2)CC1	DT40 TDP1 CPT 8.2µM, TDP1 cell noCPT 6.51µM
C=CCN1C(=O)NC(=O)C(Cc2ccc(OC)c(OC)c2)C1=O (configuration not stated)	none
CCCN1CCCc2cc(CN)ccc21	HT1080NT lethal inconclusive, DT40 TDP1 CPT 9.2µM, TDP1 cell noCPT 18.4µM, HT1080 IDH1KD tx inconclusive
CCCOP(=O)(OCCC)C(Nc1ccc(C(C)C)cc1)c1ccc([N+](=O)[O-])cc1 (configuration not stated)	HT1080NT lethal inconclusive, DT40 TDP1 CPT inconclusive, IL1B secr inh inconclusive, TDP1 cell noCPT 16µM, HT1080 IDH1KD tx inconclusive
C#C[C@]1(O)CCC2C3CCC4=C/C(=N/OCC(=O)NC(C)C(=O)NC(CCSC)C(=O)O)CC[C@]4(C)C3CC[C@@]21C (some centres not stated)	none
COc1ccc2c(c1OC)C(=O)OC2C1c2cc3c(cc2CCN1C)OCO3 (configuration not stated)	none
Cc1ccc2cc(CNCCc3ccccc3C)c(=O)[nH]c2c1	DT40 TDP1 CPT inconclusive, IL1B secr inh -79, TDP1 cell noCPT 18µM
CCNC(=O)O/N=C(\C)c1sc(-c2ccccc2)nc1C	DT40 TDP1 CPT inconclusive, TDP1 cell noCPT inconclusive
CN[C@@H](Cc1c[nH]c2ccccc12)C(=O)O	none (no result: HT1080NT lethal, IL1B secr inh, HT1080 IDH1KD tx)
CC(C)OP(=O)(OC(C)C)C(Nc1ccccc1)c1cccc2c1OCO2 (configuration not stated)	DT40 TDP1 CPT inconclusive, TDP1 cell noCPT inconclusive
O=C(Cc1ccccc1)N1CCN(C2CCCC2)CC1	none
CCOC(=O)C1(CCc2ccccc2)CCN(Cc2ccc3c(c2)OCCO3)CC1	HT1080NT lethal 23.1µM, DT40 TDP1 CPT inconclusive, TDP1 cell noCPT 25.9µM, HT1080 IDH1KD tx 16.4µM
CC[C@H](C)C(=O)O[C@H]1C[C@H](O)C=C2C=C[C@H](C)[C@H](CC[C@@H](O)C[C@@H](O)CC(=O)O)[C@H]21	DT40 TDP1 CPT inconclusive (no result: HT1080NT lethal, IL1B secr inh, HT1080 IDH1KD tx)
O=[N+]([O-])NC1=NCCN1Cc1ccc(Cl)nc1	TDP1 cell noCPT 2.59µM (no result: DT40 TDP1 CPT)
